# 14-3-3 PPI: 14-3-3 gamma protein interaction modulation. FP, 14-3-3gamma / TMR-pS259-Raf peptide binding. inhibition, % at 40 µM. 0.19% of 160,000 active. AID 422; in the data active = inhibition above about 30%;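 note: 0% = protein plus tracer without compound and 100% = blank with tracer alone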
# Target sequence (P61981 whole entry, looked up): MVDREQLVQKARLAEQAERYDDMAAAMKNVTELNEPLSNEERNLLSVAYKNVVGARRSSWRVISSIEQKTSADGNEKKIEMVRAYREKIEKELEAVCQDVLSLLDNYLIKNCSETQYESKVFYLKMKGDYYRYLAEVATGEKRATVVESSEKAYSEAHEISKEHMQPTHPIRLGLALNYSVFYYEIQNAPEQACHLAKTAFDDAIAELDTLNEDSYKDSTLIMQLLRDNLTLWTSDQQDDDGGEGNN
# Active calls of the source: *. Shown is part of a subset that was picked to be rich in hits.
SMILES,14-3-3 PPI
O=[N+]([O-])c1ccc2oc(-c3ccc(O)cc3)nc2c1,-19
CC(=O)Nc1cc(Br)c2c(c1)OCCO2,-17
CCc1ccc(-c2cc(C(=O)NC(C)(C)C)c3ccccc3n2)cc1,-7
CCCCCSc1nnc2c(n1)OC=Nc1ccc(Br)cc1-2,-5
CSc1nnc2c(n1)OC(c1ccc(C)cc1)N(C(C)=O)c1ccccc1-2 (centres undefined),-15
CCOc1ccc(CNC(=O)C2c3ccccc3C(=O)N(C)C2c2c[nH]c3ccccc23)cc1 (centres undefined),-6
COc1ccc(N=Cc2cc(Cc3ccccc3Cl)cc([N+](=O)[O-])c2O)cc1OC,79*
O=C(Nc1cc(N=Cc2cc(Cl)ccc2O)ccc1Cl)c1ccccc1,-5
CC(=O)N1c2ccc(S(=O)(=O)CCC(=O)Nc3cc(C)ccc3C)cc2CC1C (centres undefined),34*
O=C(O)CCCN1C(=O)c2cccc3c(O)ccc(c23)C1=O,138*
N#CC(C#N)C(C#N)(C#N)C1CCCCC1=O (centres undefined),142*
COC(=O)C1=C(C(=O)OC)C(c2cc([N+](=O)[O-])ccc2OCc2ccccc2Cl)c2sc(=O)[nH]c2S1 (centres undefined),-9
COC(=O)c1c(N2C(=N)SCC2=O)sc2c1CCCC2,-49
N#Cc1c(N=Cc2ccc(Cl)c([N+](=O)[O-])c2)sc2c1CCCC2,-8
COc1ccc(N2C(=O)C3C4C=CC(C3C2=O)C2C3C(=O)N(c5ccc(OC)cc5)C(=O)C3C42)cc1 (centres undefined),-1
COC(=O)CCCCCNc1ccc(C(=O)OC)cc1N,-12
O=C(COc1ccc2c(c1)C(=O)CC1(CCCCC1)O2)NCc1ccccc1,-1
CN(C)c1ccc(-c2nc3cc(N=Cc4cc(Cl)ccc4O)ccc3o2)cc1,-36
N#Cc1c(N=Cc2cn[nH]c2-c2ccccc2)sc2c1CCCC2,1
CNC(=O)C(Sc1ccccc1)c1ccccc1 (centres undefined),125*
CCOc1cc2[nH]c(=S)n(CCc3ccccc3Cl)c(=O)c2cc1OCC,-6
CC(=O)N1c2ccc(S(=O)(=O)CCC(=O)Nc3ccc(C)c(C)c3)cc2CC1C (centres undefined),3
Nc1ccc2sc(CCCc3nc4ccc(N)cc4s3)nc2c1,-1
O=C1c2cccc3c(O)ccc(c23)C(=O)N1c1ccc(Cl)cc1,96*

# From PubChem BioAssay
